The nature of assay [1]: Quantitative High-Throughput drug screen in 47 multiple myeloma cell lines against the NCATS MIPE library collection: EJM_DSMZ cell viability assay (AID 1918926; further: nearly all actives have a fitted effect of over 30% in size). The method, boiled down:
(§1)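 CellTiter-Glo luminescence (ATP) after 48 h compound exposure, 37C/5% CO2; 500 cells/well; MIPE 4.0 approved/investigational drugs pinned in; DMSO = 100%, media only = 0% viability.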

Assay [2] in a line: Quantitative High-Throughput drug screen in 47 multiple myeloma cell lines against the NCATS MIPE library collection: ARP1_JJKsccF8 cell viability assay (AID 1918928; further: nearly all actives have a fitted effect of over 40% in size). The gist of the method:
(§2)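 Cell viability inhibition in this qHTS is measured via ATP content (CellTiter-Glo) after 48 h drug exposure at 37 °C. Wells hold 500 cells; DMSO-treated wells define 100% and medium-only wells 0%.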

Assay [3] can be described thus: Quantitative High-Throughput drug screen in 47 multiple myeloma cell lines against the NCATS MIPE library collection: Karpas620_DSMZ cell viability assay (AID 1918959). Further: nearly all actives have a fitted effect of over 30% in size. The gist of the method:
(§3)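 Steps: seed 500 cells per well; pin-transfer MIPE 4.0 library; incubate 48 h at 37C, 5% CO2, humidified; add CellTiter-Glo, 5 min room temperature; read luminescence.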

Assay [4] in a line: Quantitative High-Throughput drug screen in 47 multiple myeloma cell lines against the NCATS MIPE library collection: ARD_JJKsccE7 cell viability assay (AID 1918929). The gist of the method: as §1
Assay [5] can be described thus: Quantitative High-Throughput drug screen in 47 multiple myeloma cell lines against the NCATS MIPE library collection: KMM1_JCRB cell viability assay (AID 1918960). Further: nearly all actives have a fitted effect of over 30% in size. The method, boiled down:
as §2

Assay [6] in a line: Quantitative High-Throughput drug screen in 47 multiple myeloma cell lines against the NCATS MIPE library collection: Karpas417_ECACC cell viability assay (AID 1918961). Conditions: Karpas417 myeloma viability, CellTiter-Glo ATP luminescence, 48 h; viability (% of DMSO): at 45.8 µM (top of the series). The gist of the method: as §1
For orientation: ATP-based viability assays read luminescence as a measure of living cells.

A short description of assay [7]: Quantitative High-Throughput drug screen in 47 multiple myeloma cell lines against the NCATS MIPE library collection: KHM11_PLB cell viability assay (AID 1918962). Further: nearly all actives have a fitted effect of over 35% in size. The gist of the method: as §3
A short description of assay [8]: Quantitative High-Throughput drug screen in 47 multiple myeloma cell lines against the NCATS MIPE library collection: JIM3_ECACC cell viability assay (AID 1918963; further: nearly all actives have a fitted effect of over 35% in size). The gist of the method: as §3
The nature of assay [9]: Quantitative High-Throughput drug screen in 47 multiple myeloma cell lines against the NCATS MIPE library collection: JIM1_ECACC cell viability assay (AID 1918964). The gist of the method:
as §1

Assay [10] in a line: Quantitative High-Throughput drug screen in 47 multiple myeloma cell lines against the NCATS MIPE library collection: AMO1_DSMZ cell viability assay (AID 1918927; further: nearly all actives have a fitted effect of over 30% in size). The method, boiled down: as §1

The values below come from PubChem BioAssay (NCATS).

Results filed as inconclusive are left out. Calls of active or inactive are those of the source. The call rests on the fitted dose curve; in most records, active means well fitted curve in the direction sought with a large enough effect; inconclusive means small, poorly fitted or top-dose-only effect, or another doubt; inactive means no such curve, though single readings can be large; an effect the other way counts as inactive or inconclusive.
Potency means the concentration at half of the fitted maximal effect.

In the case of `N[C@@]1(C(=O)O)CS(=O)(=O)[C@H]2[C@H](C(=O)O)[C@H]21`, the Potency entry in assay [1], in [2] and in assay [3] was “inactive” throughout.
As to `O=C1C(Cl)=C(NCCN2CCOCC2)C(=O)c2ncccc21`, the Potency in assay [1] is 7.43 µM (active); in [2], 4.69 µM (active); in assay [4] it was 5.26 µM (active); in assay [3] it was 1.48 µM (active); in assay [5], 3.32 µM (active); in [6], 3.32 µM (active). Further, the Potency in assay [7] was 9.35 µM (active); in assay [8], 8.33 µM (active); in assay [9], 2.96 µM (active).
Take `C=C1C(=O)[C@@]23C(CC[C@@H]1[C@H]2O)[C@@]12CO[C@]3(O)[C@@H](O)[C@@H]1C(C)(C)CC[C@@H]2O` (stereo partly specified): the Potency in assay [1] was 2.96 µM (active); in assay [2] it was 5.9 µM (active); in [4], 1.48 µM (active); in assay [3], 0.935 µM (active); in assay [5], 2.35 µM (active); in [7], 5.26 µM (active). The Potency in [8] was 10.5 µM (active); in assay [9], 1.05 µM (active).
As for `C[C@@H]1CCN(C(=O)CC#N)C[C@H]1N(C)c1ncnc2[nH]ccc12`, the Potency entry in assay [1], in [2], in assay [3], in [5] and in assay [6] was “inactive” each time.
With `O=C(O)C=Cc1ccc(O)c(O)c1`, the Potency in assay [1] was 13.2 µM (active); in assay [2] it was 26.4 µM (active); in assay [3] it was 20.9 µM (active); in assay [6] it was 14.8 µM (active). Moreover, the Potency result in [7] and in assay [8] was “inactive” each time.
As for `O=C1c2c(O)cc(O)cc2O[C@H](c2cc(O)c(O)c(O)c2)[C@H]1O`, the Potency was 1.66 µM (active) in assay [1], 11.8 µM (active) in [2] and 5.9 µM (active) in assay [9]. Moreover, the Potency result in [4], in [5] and in [7] was “inactive” each time.
In the case of `CC1(C)CCC(CN2CCN(c3ccc(C(=O)NS(=O)(=O)c4ccc(NCC5CCOCC5)c([N+](=O)[O-])c4)c(Oc4cnc5[nH]ccc5c4)c3)CC2)=C(c2ccc(Cl)cc2)C1`, the Potency in assay [1] was 20.9 µM (active); in [2] it was 23.5 µM (active); in assay [3] it was 0.332 µM (active); in assay [5] it was 8.33 µM (active). Also, the Potency entry in [8] was “inactive”.
On to `CNC(=O)c1ccc2cc(C3(O)CCn4cncc43)ccc2c1` (stereo unspecified), for which the Potency result in [1], in [2], in assay [4], in [5], in [7] and in [9] was “inactive” in each case.
Regarding `CO[C@H]1C=CC=C(C)C(=O)NC2=CC(=O)C(NCCN(C)C)=C(C[C@@H](C)C[C@H](OC)[C@@H](O)[C@@H](C)C=C(C)[C@@H]1OC(N)=O)C2=O`, the Potency is 1.48 µM (active) in assay [1]; 0.0118 µM (active) in assay [2]; 0.001 µM (active) in [4]; 0.296 µM (active) in [3]; 0.0526 µM (active) in [5]; 0.0372 µM (active) in assay [7]. Further, in assay [9], the Potency was 0.0209 µM (active).
In the case of `O=C1c2ccccc2-[n+]2ccc3c([nH]c4ccccc43)c21`, the Potency was 1.48 µM (active) in [1]; 2.09 µM (active) in assay [2]; 7.43 µM (active) in assay [4]; 3.72 µM (active) in assay [3]; 3.72 µM (active) in [5]; 8.33 µM (active) in assay [6]. Moreover, the Potency in [7] was 2.35 µM (active); in assay [8] it was 0.59 µM (active); in [9], 3.72 µM (active).
Turning to `CC1(C)CCC[C@@]2(C)[C@@H]1CC[C@@]1(C)OC(=O)C[C@H]21`, the Potency entry in assay [1], in [2], in assay [3], in [5], in [7] and in assay [8] was “inactive” each time. Moreover, in assay [9], the Potency result is “inactive”.
Take `CC(C)(C)c1cc(C(=O)O)c(NC(=O)Nc2ccc3[nH]ncc3c2)s1`: the Potency entry in assay [1], in [2], in [4], in [3], in assay [5] and in assay [7] was “inactive” in each case. For the same compound, the Potency result in assay [8] and in [9] was “inactive” each time.
As to `COc1cccc([C@@H](C)NCCCc2ccccc2Cl)c1`, the Potency result in assay [1], in [2], in assay [7] and in assay [8] was “inactive” throughout.
As to `NC(=O)c1cccc2[nH]c(-c3ccc([C@H]4CCCN4)cc3F)nc12`, in assay [1], the Potency result is “inactive”. In addition, the Potency in assay [8] is 14.8 µM (active).
For `C[C@]12CC[C@@H]3c4ccc(O)cc4CC[C@H]3[C@H]1C[C@@H](O)[C@H]2O`, the results for the Potency in assay [10], in [2] and in assay [3] were 18.7 µM (active), 9.35 µM (active) and 18.7 µM (active), respectively. Also, the Potency entry in assay [4], in [6] and in assay [8] was “inactive” in each case.
On to `CCOc1ccc(Nc2nc(-c3c(C)nc4ccccn34)cs2)cc1`, for which the Potency in [10] is 0.001 µM (active); in assay [2], 0.003 µM (active); in assay [4], 0.001 µM (active); in [3], 0.0015 µM (active); in assay [5], 0.001 µM (active); in assay [7], 0.0743 µM (active). Besides, the Potency result in assay [8] is “inactive”.
In the case of `Cc1ccc(Nc2cc(-c3cccc(N4C(=O)c5ccccc5C4=O)c3)ncn2)cc1NS(C)(=O)=O`, the Potency in assay [1] was 26.4 µM (active); in assay [4], 20.9 µM (active); in assay [5] it was 18.7 µM (active); in assay [6], 4.69 µM (active); in [8], 18.7 µM (active).
Consider `Cc1ccc(F)c(NC(=O)Nc2ccc(-c3cccc4[nH]nc(N)c34)cc2)c1`, for which the Potency in assay [10] was 10.5 µM (active); in [2] it was 26.4 µM (active); in assay [4], 3.32 µM (active); in [3], 20.9 µM (active); in assay [5] it was 4.18 µM (active); in [7] it was 8.33 µM (active). The Potency was 7.43 µM (active) in assay [8] and 1.87 µM (active) in assay [9].
For `O=c1ccn([C@@H]2O[C@H](CO)[C@H](O)[C@H]2O)c(=O)[nH]1`, the Potency entry in assay [1], in [3], in [5], in assay [7] and in [8] was “inactive” each time.
